What all share (set-up): scale not given: direction of the effect not stated beside the values
The target in assay [1] is Protein translocase subunit SecA (Escherichia coli (strain K12)) (UniProt P10408). Briefly: Assay to Identify E. coli SecA ATPase Inhibitors. As to conditions: 30 µM. The class given is functional.
In assay [2] the target is T1, Ubiquitin-activating enzyme e1, putative (Leishmania donovani (strain BPK282A1)) (UniProt E9BSI1).
T1 sequence (whole entry): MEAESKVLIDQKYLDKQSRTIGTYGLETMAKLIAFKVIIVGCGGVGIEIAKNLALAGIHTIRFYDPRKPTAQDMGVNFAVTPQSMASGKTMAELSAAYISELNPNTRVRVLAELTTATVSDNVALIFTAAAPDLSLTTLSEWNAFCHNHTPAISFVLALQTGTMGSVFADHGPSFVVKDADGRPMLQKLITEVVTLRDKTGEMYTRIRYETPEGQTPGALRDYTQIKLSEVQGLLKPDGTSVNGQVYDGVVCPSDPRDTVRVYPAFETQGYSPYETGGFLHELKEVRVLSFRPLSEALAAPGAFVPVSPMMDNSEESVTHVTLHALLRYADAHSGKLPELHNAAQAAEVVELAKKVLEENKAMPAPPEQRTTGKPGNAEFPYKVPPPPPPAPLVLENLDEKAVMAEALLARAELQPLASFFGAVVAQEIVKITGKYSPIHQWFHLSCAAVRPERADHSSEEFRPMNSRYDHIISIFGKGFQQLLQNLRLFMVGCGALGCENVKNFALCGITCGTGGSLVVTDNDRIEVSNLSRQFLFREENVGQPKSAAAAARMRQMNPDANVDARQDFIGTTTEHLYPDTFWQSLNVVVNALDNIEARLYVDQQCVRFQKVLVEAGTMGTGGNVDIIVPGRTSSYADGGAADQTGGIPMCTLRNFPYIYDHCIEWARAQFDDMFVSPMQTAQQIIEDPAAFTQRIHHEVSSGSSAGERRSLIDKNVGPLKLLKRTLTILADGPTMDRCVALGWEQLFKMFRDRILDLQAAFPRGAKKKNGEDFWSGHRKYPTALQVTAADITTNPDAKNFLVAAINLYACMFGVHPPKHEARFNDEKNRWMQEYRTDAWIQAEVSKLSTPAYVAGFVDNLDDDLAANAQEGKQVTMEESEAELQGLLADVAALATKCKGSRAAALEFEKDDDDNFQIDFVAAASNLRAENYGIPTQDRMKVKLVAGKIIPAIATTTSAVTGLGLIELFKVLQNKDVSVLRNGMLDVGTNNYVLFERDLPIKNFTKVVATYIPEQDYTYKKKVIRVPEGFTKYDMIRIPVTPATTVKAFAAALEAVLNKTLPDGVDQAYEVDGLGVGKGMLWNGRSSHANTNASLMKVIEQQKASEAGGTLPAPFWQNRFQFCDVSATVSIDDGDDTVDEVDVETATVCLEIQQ
Briefly: Leishmania donovani Ubiquitin Activating Enzyme (LdE1). Format: functional. As to conditions: 30 µM.

The target of assay [3] is T2, Aspartate--tRNA(Asp/Asn) ligase (Mycobacterium tuberculosis (strain ATCC 25618 / H37Rv)) (UniProt P9WFW3). Note: in the data most compounds retested in dose-response had high values.
T2 sequence (whole entry): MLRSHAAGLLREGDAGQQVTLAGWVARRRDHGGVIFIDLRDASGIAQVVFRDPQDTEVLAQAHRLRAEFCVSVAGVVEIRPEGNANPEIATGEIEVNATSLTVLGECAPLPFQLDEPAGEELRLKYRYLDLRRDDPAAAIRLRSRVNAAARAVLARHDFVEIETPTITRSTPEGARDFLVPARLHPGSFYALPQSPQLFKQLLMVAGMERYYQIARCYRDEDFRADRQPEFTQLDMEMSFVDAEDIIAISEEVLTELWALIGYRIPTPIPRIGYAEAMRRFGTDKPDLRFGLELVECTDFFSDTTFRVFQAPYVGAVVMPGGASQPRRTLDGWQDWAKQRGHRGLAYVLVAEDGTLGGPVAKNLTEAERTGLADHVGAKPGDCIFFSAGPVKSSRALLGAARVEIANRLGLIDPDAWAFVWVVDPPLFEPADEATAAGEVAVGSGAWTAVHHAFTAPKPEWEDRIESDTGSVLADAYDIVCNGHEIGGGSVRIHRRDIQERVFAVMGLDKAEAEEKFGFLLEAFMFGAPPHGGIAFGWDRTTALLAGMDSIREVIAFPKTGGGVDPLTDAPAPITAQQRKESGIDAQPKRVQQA
Briefly: Assay for Asp RNA synthetase-1 from Mycobacterium tuberculosis. As to conditions: 30 µM. The class given is functional.

Assay [4] concerns the target Sialic acid-binding Ig-like lectin 9 (Homo sapiens) (UniProt Q9Y336). Description: Hs-Siglec9 ALPHAscreen SOP 20170721. The settings on record: 10 µM. (In general: Alpha assays give light when donor and acceptor beads are brought close together.)
Assay [5] relates to Trypanosoma cruzi. Description: Trypanosoma cruzi phosphomannomutase and mannose-1-phosphate guanylyltransferase assay. Format: functional. As to conditions: 10 µM.
In assay [6] the target is T3, Arginase-2, mitochondrial (Homo sapiens) (UniProt P78540).
T3 sequence (whole entry): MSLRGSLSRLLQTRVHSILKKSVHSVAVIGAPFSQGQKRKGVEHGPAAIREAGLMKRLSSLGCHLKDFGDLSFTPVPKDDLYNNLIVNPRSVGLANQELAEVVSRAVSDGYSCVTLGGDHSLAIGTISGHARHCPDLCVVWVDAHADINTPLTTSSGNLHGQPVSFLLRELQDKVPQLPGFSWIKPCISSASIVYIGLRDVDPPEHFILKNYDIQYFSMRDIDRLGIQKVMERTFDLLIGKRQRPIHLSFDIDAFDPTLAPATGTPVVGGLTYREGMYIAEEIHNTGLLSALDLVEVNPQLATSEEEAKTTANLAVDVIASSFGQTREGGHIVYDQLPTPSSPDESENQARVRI
Description: in vitro enzyme assay to detect the production of urea directly proportional to the activity of Arginase II. Note: in the data most compounds retested in dose-response had high values. The class given is functional. As to conditions: 33.3 µM.

Assay [7] addresses T4, Proteasome subunit beta (Trypanosoma cruzi) (UniProt O96673).
T4 sequence (whole entry): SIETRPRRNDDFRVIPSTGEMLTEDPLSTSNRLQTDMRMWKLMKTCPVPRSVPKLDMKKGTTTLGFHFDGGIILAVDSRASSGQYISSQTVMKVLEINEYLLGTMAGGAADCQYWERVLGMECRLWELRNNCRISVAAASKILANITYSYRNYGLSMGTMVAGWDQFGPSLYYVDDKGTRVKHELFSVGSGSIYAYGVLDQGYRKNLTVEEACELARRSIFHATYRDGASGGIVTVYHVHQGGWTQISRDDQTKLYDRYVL
Description: Trypanosoma cruzi proteasome chymotrypsin-like activity (TcProtChymo) assay. Note: in the data most compounds retested in dose-response had high values. Format: functional. As to conditions: 9.37 µM.

For assay [8], the species on record is Homo sapiens. Description: To identify inhibition of the IFN signalling (Jak-Stat) pathway via expression of an eGFP reporter gene under the control of an IFN-stimulated response element (ISRE) containing MxA promoter. The class given is functional. The settings on record: 30 µM. Background: A reporter such as luciferase makes a cellular process visible.
For assay [9], the target named is Shiga toxin 2 (Escherichia coli O157:H7) (UniProt P09385+P09386). Briefly: E. coli 0.157:H7 Shiga Toxin SOP - stx2 screening assay. The class given is functional. The settings on record: 30 µM.
Assay [10] deals with T5, Tyrosyl-tRNA synthetase, putative (Trypanosoma cruzi (strain CL Brener)) (UniProt Q4DSP6).
T5 sequence (whole entry): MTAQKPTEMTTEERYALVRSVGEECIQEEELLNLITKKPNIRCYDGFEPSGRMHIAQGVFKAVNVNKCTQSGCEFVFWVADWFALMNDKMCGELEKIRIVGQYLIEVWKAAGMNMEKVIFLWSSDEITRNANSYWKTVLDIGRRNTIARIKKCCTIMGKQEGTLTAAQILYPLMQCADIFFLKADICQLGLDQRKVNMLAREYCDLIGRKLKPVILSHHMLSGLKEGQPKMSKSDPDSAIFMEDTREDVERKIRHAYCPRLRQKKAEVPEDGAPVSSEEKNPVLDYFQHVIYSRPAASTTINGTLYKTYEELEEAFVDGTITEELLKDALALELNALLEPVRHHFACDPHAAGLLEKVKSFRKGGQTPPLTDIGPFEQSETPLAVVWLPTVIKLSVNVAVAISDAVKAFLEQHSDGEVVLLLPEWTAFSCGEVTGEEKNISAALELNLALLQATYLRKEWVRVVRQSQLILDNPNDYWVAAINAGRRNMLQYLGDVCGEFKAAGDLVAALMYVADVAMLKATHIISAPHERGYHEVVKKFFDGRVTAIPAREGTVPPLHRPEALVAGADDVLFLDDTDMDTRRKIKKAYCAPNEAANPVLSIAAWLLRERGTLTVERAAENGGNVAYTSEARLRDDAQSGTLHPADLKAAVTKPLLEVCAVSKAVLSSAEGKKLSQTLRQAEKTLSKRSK
Description: Trypanosoma cruzi tyrosyl tRNA synthetase (TcYRS) _High Tyrosine SOP. Note: in the data most compounds retested in dose-response had high values. Format: functional. The settings on record: 30 µM.

The target of assay [11] is T5, Tyrosyl-tRNA synthetase, putative (Trypanosoma cruzi (strain CL Brener)). Description: Trypanosoma cruzi tyrosyl tRNA synthetase (TcYRS) SOP. The class given is functional. As to conditions: 30 µM.
Assay [12] addresses Chromo domain-containing protein 1 (Saccharomyces cerevisiae (strain ATCC 204508 / S288c) (Baker's yeast)) (UniProt P32657). Description: ScCHD-1 Enzyme Inhibition Assay. Note: in the data most compounds retested in dose-response had high values. The class given is functional. As to conditions: 30 µM.

SMILES strings stand for the structures. For some of these results: Entries with a potency or affinity are not part of this list.

Sialic acid-binding Ig-like lectin 9 (Homo sapiens), sequence (Q9Y336 whole entry): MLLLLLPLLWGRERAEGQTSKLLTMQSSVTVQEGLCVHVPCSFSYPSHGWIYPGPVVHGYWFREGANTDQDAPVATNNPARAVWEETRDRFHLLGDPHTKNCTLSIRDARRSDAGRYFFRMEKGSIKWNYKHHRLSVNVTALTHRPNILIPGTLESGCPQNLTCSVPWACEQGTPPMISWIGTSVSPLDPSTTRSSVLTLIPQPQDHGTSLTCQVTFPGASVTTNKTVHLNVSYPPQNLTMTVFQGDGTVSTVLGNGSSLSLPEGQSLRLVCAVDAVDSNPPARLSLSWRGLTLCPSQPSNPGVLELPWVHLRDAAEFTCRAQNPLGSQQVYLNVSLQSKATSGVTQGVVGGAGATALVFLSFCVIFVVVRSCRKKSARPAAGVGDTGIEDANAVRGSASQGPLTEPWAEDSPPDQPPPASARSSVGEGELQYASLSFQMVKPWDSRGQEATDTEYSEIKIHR
Protein translocase subunit SecA (Escherichia coli (strain K12)), sequence (P10408 whole entry): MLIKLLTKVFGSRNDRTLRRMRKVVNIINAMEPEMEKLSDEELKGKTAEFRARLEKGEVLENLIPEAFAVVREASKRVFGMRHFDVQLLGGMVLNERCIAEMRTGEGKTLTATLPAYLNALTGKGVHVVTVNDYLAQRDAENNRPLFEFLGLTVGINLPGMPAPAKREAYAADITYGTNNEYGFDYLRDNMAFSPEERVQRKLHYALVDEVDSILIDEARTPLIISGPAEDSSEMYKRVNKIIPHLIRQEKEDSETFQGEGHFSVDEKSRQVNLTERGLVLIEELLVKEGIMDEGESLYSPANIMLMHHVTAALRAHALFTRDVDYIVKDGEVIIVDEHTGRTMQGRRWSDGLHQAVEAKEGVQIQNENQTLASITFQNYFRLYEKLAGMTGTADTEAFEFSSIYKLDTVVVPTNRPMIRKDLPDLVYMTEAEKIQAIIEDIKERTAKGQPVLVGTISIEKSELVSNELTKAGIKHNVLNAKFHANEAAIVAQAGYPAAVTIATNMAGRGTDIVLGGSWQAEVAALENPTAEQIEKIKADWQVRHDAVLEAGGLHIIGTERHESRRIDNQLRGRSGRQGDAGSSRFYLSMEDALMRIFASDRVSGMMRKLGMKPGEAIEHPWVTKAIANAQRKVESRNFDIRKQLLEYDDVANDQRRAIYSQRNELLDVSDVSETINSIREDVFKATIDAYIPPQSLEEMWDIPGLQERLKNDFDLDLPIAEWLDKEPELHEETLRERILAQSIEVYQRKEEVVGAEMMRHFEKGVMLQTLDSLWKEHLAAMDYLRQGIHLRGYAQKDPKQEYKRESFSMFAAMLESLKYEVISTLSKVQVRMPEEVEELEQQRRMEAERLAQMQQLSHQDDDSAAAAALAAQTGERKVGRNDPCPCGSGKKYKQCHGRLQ
Chromo domain-containing protein 1 (Saccharomyces cerevisiae (strain ATCC 204508 / S288c) (Baker's yeast)), sequence (P32657 whole entry, the tested form may be a part): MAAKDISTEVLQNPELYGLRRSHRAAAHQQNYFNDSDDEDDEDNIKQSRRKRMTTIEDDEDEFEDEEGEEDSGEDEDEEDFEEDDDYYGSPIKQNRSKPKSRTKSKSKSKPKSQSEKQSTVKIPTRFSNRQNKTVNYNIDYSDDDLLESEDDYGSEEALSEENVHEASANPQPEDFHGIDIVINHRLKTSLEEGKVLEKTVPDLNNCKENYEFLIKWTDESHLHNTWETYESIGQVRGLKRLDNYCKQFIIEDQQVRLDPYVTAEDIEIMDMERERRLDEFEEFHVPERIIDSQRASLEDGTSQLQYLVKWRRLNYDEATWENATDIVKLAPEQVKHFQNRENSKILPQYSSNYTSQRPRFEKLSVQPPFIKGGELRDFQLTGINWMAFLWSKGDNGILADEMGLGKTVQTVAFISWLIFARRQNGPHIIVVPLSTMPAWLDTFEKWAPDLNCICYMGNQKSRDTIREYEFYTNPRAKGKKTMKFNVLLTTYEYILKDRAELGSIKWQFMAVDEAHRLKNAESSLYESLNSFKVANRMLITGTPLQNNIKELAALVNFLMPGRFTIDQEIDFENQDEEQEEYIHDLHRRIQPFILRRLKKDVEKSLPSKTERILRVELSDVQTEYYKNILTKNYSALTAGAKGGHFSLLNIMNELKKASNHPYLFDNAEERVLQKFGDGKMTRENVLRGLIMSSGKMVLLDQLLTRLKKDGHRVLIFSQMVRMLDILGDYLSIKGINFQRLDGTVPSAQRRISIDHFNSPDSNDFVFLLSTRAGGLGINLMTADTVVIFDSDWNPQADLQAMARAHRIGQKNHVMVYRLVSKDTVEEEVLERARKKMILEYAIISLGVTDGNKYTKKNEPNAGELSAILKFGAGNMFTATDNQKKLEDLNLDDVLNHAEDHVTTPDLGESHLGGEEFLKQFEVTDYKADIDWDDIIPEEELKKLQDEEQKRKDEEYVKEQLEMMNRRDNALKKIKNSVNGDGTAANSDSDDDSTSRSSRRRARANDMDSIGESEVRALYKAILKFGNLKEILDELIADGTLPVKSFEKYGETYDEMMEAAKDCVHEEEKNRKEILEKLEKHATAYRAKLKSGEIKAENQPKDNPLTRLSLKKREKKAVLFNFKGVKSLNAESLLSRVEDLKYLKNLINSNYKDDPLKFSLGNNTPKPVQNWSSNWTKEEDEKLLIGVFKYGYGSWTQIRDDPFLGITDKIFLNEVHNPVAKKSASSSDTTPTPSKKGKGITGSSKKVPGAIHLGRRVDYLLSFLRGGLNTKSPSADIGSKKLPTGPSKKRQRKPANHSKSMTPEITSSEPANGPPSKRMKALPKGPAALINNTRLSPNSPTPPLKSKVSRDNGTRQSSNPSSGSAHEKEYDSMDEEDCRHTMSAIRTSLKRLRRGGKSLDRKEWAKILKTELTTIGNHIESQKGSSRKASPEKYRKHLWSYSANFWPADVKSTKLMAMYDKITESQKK

Take `CCc1cnc(N2CC3(CCN(Cc4ccsc4)C3)C2)nc1`: the Percent Effect in [1] was -5.86%; in [2], 3.9%; in assay [3], 14.2%; in [4], -1.39%; in assay [5], -7.3%; in [6] it was 0%. The Percent Effect was 9.27% in [7]; 12.9% in assay [8]; -11% in assay [9]; 8.95% in assay [10]; 2.56% in assay [11]; -4.35% in assay [12].
For the compound `CCC(O)CN1CCN(C(=O)Cc2cc(Cl)ccc2OC)CC1` (centres undefined), the Percent Effect in [1] was 1.11%; in assay [2], 13%; in [3] it was -1.9%; in [4], 12.1%; in assay [5], -1.31%; in assay [6] it was -3.89%. Besides, the Percent Effect in assay [7] was 4.04%; in assay [8] it was 13.4%; in assay [9], -9.78%; in [10], 4.9%; in [11], 21.2%; in assay [12], -7%.
In the case of `O=C(Cc1ccc(-n2cccn2)cc1)N1CCN2CCCCC2C1` (centres undefined), the Percent Effect in assay [1] is -4.18%; in assay [2], -10.7%; in [3], -7.19%; in [4], 2.63%; in assay [5] it was -5.42%; in assay [6], 3.55%. Besides, the Percent Effect is 9.58% in [7]; 0.299% in [8]; -24.9% in [9]; 1.58% in assay [10]; 5.13% in assay [11]; -13.6% in [12].
Consider `COc1ncccc1C(=O)N1CCC(CNC(C)=O)CC1`, for which, in assay [3], the Percent Effect came to 1.83%.
Take `N#CC(Sc1nnnn1C1CCOCC1)C1CCCCC1` (centres undefined): the Percent Effect in assay [3] was -2.4%.
For the compound `c1ccc(OCCN2CCCC(c3noc(C4CC4)n3)C2)cc1` (centres undefined), the Percent Effect in assay [3] was -0.885%.
Still for that read-out and setting: in the case of `CCC(=O)NCc1cc(Br)ccc1OC(F)F` it was 0.885%; in that of `CCSCCC(=O)Nc1ncn(CC(=O)NCc2ccccc2)n1`, -2.33%; in that of `O=C(O)c1ccn(-c2ccccc2NS(=O)(=O)c2ccccc2)n1`, 1.9%.
The same measure, in the same setting: in the case of `CCC[C@@H]1CN(S(=O)(=O)c2ccc(C)c(F)c2)C[C@H]1N(C)C` it was 0.149%; in that of `CCc1nc(CCNC(=O)Nc2cc(C(N)=O)sc2C)cs1`, -1.32%.
On the same count and under the same terms, in the case of `CCn1nc(CC(C)C)cc1C(=O)N1C[C@H](O)[C@@H](N2CCCCC2)C1` it was -2.61%; in that of `COc1ccc(-n2cnnc2SCC(C)(C)O)cn1`, -0.425%.
As to `O=C(CN1CCNCC1)N1CC[C@@H](c2ccc3ccccc3c2)[C@H](O)C1`, the Percent Effect in assay [3] was -0.747%.
On the same count and under the same terms, in the case of `Cc1nc2c(c(C)c1CC(=O)Nc1ccc(Cl)cc1)c(=O)[nH]n2C` it was -4.86%; in that of `CC(C)Oc1ccc(CSc2nnc(CN3CCCC3=O)o2)cc1`, -7.23%; in that of `CN1CCN(C(CNC(=O)CCn2cccn2)c2cccs2)CC1` (centres undefined), -1.05%.
Still for that read-out and setting: the result for `O=C1N(Cc2ccccc2F)CCCC12CCN(C1CCSCC1)C2` (centres undefined) reads -2.75%.
Still for that read-out and setting: the result for `CCNC(=O)c1cnc(Cc2ccc(F)cc2)s1` reads -3.94%; that for `COc1ccc([C@@H]2CN(C(=O)CCC(F)(F)F)C[C@H]2NC(C)=O)cc1`, -2.84%; that for `O=C(NC1(c2nnn(CCO)n2)CCCC1)c1ccccc1`, -6.13%.
With `CCN(CC1CN(CCc2ccccn2)CCO1)c1cccnn1` (centres undefined), in [3], the Percent Effect was -1%.
The same measure, in the same setting: the result for `CCN(CC)CC(=O)NCCc1csc(N2CCCC2)n1` reads 1.28%; that for `O=C1N(Cc2cccc(F)c2F)CCCC1(O)CN1CCCOCC1` (centres undefined), -2.15%; that for `O=C(NCCc1ccncc1)C1CCN(Cc2ccco2)CC1`, -3.6%.
Still for that read-out and setting: in the case of `CCCn1cc(C(=O)N(C)Cc2nc(-c3ccccn3)no2)c(C)n1` it was -0.218%; in that of `CCOc1cccc(C(C)NCc2ccc(OC)c(OC)c2OC)c1` (centres undefined), -1.94%; in that of `COc1ccc(-c2nc(CN3CCOCS3(=O)=O)c(C)o2)cc1`, -1.67%.
On the same count and under the same terms, the result for `CCC(=O)NCc1cc(Br)c(OC)c(OC)c1` reads -1.55%.
With `FC(F)(F)COCCN1CCCC(c2noc(C3CC3)n2)C1` (centres undefined), in assay [3], the Percent Effect is -0.517%.
Still for that read-out and setting: the result for `CC(C)CN1CCc2[nH]cnc2C12CCN(C(=O)c1cccnc1)CC2` reads 1.3%.
